# According to PubChem BioAssay (NCI):
# This is part of a sample that, as a whole, favours compounds with a hit. Of some 83,000 tested, about 20% had one in any assay.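 Values shown are percent growth following 48 h exposure of cells in 96-well plates to a single concentration of compound; below 10 was considered active.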 A number with no mark means an inactive call. Active and inactive are the calls of the source.
# Experiments:
# Experiment in all cases: NCI-60 one-dose screen, 48 h (100 = growth as untreated, 0 = no growth, -100 = all killed)
# [1] = test system: NCI-H23 lung; details: 10 µM unless noted
# [2] = test system: NCI-H322M lung; details: 10 µM unless noted
# [3] = test system: HOP-62 NSCLC; details: 10 µM unless noted
# [4] = test system: NCI-H460 lung; details: 10 µM unless noted
# [5] = test system: HOP-92 NSCLC; details: 10 µM unless noted
# [6] = test system: A549/ATCC NSCLC; details: 10 µM unless noted
# [7] = test system: 786-0 renal; details: 10 µM unless noted
# [8] = test system: COLO 205 colon; details: 10 µM unless noted
# [9] = test system: NCI-H522 lung; details: 10 µM
SMILES,growth [1],growth [2],growth [3],growth [4],growth [5],growth [6],growth [7],growth [8],growth [9]
CCC(=O)Nc1nnc(Cc2ccc(OC)c(OC)c2)s1,60.4%,24.9%,-67.2% (active),-43.7% (active),32.6%,-55% (active),9.21% (active),28.2%,
Nc1c(Br)cc(Br)cc1-c1n[nH]c(=O)[nH]c1=O,91.3%,109%,93.5%,102%,54.6%,113%,100%,102%,
Cc1ccccc1-n1nnc(C(=O)Nc2ccc(-c3ccccc3)cn2)c1C,38.1% [50 µM],81.3% [50 µM],93.7% [50 µM],61.9% [50 µM],74.3% [50 µM],29.8% [50 µM],62.1% [50 µM],40.2% [50 µM],
Fc1c[c-]c(-c2ccccn2)c(F)c1.Fc1c[c-]c(-c2ccccn2)c(F)c1.[Cl][Pt+].[Cl][Pt+].c1ccc([PH+](C[PH+](c2ccccc2)c2ccccc2)c2ccccc2)cc1,-6.3% (active),66.6%,20.9%,8.7% (active),2.42% (active),20.6%,31.8%,-65.2% (active),
O=C1c2ccccc2-c2nnc(-c3ccc(Br)cc3)cc21,47%,86.8%,56.3%,81.6%,78.6%,1.3% (active),82.3%,99.7%,
Oc1ccccc1/C=N/Nc1nc2ccccc2s1,59.4%,63.1%,49.2%,15.7%,44.5%,45%,73.4%,38%,
Cc1c(C(=O)Nc2nc(-c3ccccc3)cs2)nnn1-c1cccc2ccccc12,33% [50 µM],84.6% [50 µM],87.9% [50 µM],56.4% [50 µM],70.7% [50 µM],43.9% [50 µM],79.8% [50 µM],69.1% [50 µM],
COc1cc(/C=C/C(=O)CC(=O)/C=C/c2cc(Br)c(OC)c(OC)c2)cc(Br)c1OC,100%,97.6%,93.1%,109%,93.7%,96.1%,94.3%,,92.8%
CC(C)(C)[Si](C)(C)OC1[C@@H](O[Si](C)(C)C(C)(C)C)[C@@H](CNC(=O)NC(=O)C(F)(F)F)O[C@H]1n1cnc2c(NC(=O)Nc3ccccc3)ncnc21 (some centres undefined),86.4%,97.6%,93%,36.1%,-11.4% (active),51.4%,83.1%,91.9%,
CCN(CC)c1ccc(/C=C(\C#N)c2cc3ccccc3[nH]2)cc1,79.2%,88.7%,77.7%,24.4%,97%,39.4%,80%,45.3%,
NC(=O)c1cccc(-n2ccc3cc(NC(=O)Nc4ccc(Cl)c(Cl)c4)ccc32)n1,92.9%,96.7%,81.1%,75.4%,78%,74.4%,66.4%,,68.2%
Cc1ccc(NS(=O)(=O)c2ccc(-c3cnc(C4CC4)o3)cc2)cc1,58.8%,69%,36.4%,7.82% (active),57%,40.2%,50.8%,,9.2% (active)
CC1CCCCN1S(=O)(=O)c1ccc(CN=C=S)cc1 (centres undefined),97.1%,96.6%,108%,88.4%,60.8%,102%,55.9%,52.8%,
CCCCCn1c(=N)n(CC(O)COc2cccc(C)c2)c2ccccc21 (centres undefined),7.8% (active),14%,17.9%,0.388% (active),-10.9% (active),,32.6%,87.2%,
O=C1NC(=O)C(CSc2ccccc2)(c2ccccc2)N1 (centres undefined),97.7%,86.5%,97.3%,118%,90.8%,92.4%,103%,98%,
CCOC(=O)c1c(-c2cc(OC)c(OC)c(OC)c2)csc1N,92.9%,99.4%,80%,104%,,96.9%,112%,90.7%,79.6%
CC1SC(c2cccc(Oc3ccccc3)c2)N(CCc2cccs2)C1=O (centres undefined),-14.2% (active),4.21% (active),6.21% (active),-64.2% (active),,-9.36% (active),-29.6% (active),-60.1% (active),-50.8% (active)
Cc1ccc2nc(NC(=O)CSC(=S)N3CCN(C)CC3)sc2c1,92.4%,106%,106%,106%,94.5%,95.3%,108%,105%,
O=S(=O)(/N=C1C=C/C(=N\S(=O)(=O)c2ccccc2)c2ccccc2\1)c1ccccc1,83.1%,107%,90.2%,112%,,101%,115%,,85.9%
CCN1C(=O)C2(Nc3ccccc3S2)c2cc(C)ccc21 (centres undefined),111%,96.2%,89.7%,109%,,95.7%,113%,97%,86.8%
Clc1cccc(Cl)c1Nc1ccc2nnc(-c3ccncc3)n2n1,95.8%,88.5%,103%,106%,,104%,104%,110%,-74.4% (active)
COc1cc(C2CC(=O)Nc3c2ccc2ccccc32)cc(Br)c1OC (centres undefined),28.5%,33.1%,24.9%,3.08% (active),,18.6%,30.6%,-57.5% (active),-42.7% (active)
CC(=O)c1cc(C)c(OC(=O)c2ccccc2)c(C)c1,89.8%,119%,96.8%,106%,96.1%,,100%,93.9%,
Cc1nc2nc(C(F)(F)F)[nH]c2nc1C,107%,110%,93.2%,111%,,99.7%,93.5%,108%,90.1%
COc1cc(-c2nc(SC(C)C)nc(Nc3cccc(C)c3)c2C#N)cc(OC)c1OC,103%,107%,103%,108%,106%,91%,109%,109%,
O=c1c2c(=NCCN3CCCC3)cc3c(=O)n(CCCN4CCOCC4)c(=O)c4c(-c5ccc(CN6CCCC6)cc5)cc(c(O)n1CCCN1CCOCC1)c2c4-3,-70.9% (active),-29.6% (active),-21.3% (active),-62.9% (active),-16.4% (active),-16.2% (active),-42% (active),-60.4% (active),
Cc1nc(-c2ccccc2)cc2c(O)c(C(=O)N/N=C/Cc3ccccc3)[nH]c(=O)c12,100%,107%,104%,102%,,105%,103%,,91.1%
c1ccc2cc(-c3n(Cc4ccc5ccccc5n4)c4ccccc4[n+]3Cc3ccc4ccccc4n3)ccc2c1,-16.5% (active),7.73% (active),-7% (active),-57.3% (active),-31.6% (active),,5.11% (active),-66.7% (active),
